Compounds with a hit are over-represented: about 1.1% of the library has one in this group of screens.
3CLpro inhibitor: SARS-CoV 3CLpro protease inhibitors, primary screen, biochemical, quenched FRET; recombinant SARS-CoV 3CLpro, quenched FRET peptide cleavage; inhibition, % at 6 µM; 290,000 tested, 0.14% active; AID 1706, 2009; in the data active = inhibition above about 12%
BioA inh: M. tuberculosis BioA enzyme inhibitors, primary screen, biochemical, plate reader, single point, HTS | AID 602481, 2012 | purified M. tuberculosis BioA enzyme | inhibition, % at 9.99 µM | 360,000 tested, 0.096% active; in the data active = inhibition above about 40%
MazF activator: activators of E. coli MazEF toxin-antitoxin RNase, primary screen, biochemical, fluorescence, uHTS; FAM/BHQ RNA-DNA oligo cleavage fluorescence, 5 h; activation, % at 20 µM; 350,000 tested, 0.32% active; in the data active = activation above about 50%
Target sequence (P0AE70 whole entry, looked up): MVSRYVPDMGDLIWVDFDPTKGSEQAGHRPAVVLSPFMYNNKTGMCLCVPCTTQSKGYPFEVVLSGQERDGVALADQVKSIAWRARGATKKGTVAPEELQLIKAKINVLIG
BJeLR viability: MLPCN primary cell-based screen for lethality selective to Ras in HRASV12 cells. BJeLR (HRASV12) viability, CellTiter-Glo ATP luminescence, 48 h. inhibition, % (no concentration beside the values). 300,000 tested, 0.17% active. AID 1554, 2009; in the data active = inhibition above about 50%
PfHsp40 rescue: rescue of yeast from PfHsp40 toxicity, primary screen, S. cerevisiae, ATP luminescence. growth rescue, % at 12.5 µM. 340,000 tested, 0.68% active. S. cerevisiae expressing PfHsp40, growth rescue; in the data active = growth rescue above about 28%, passing the limit was not always enough;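 also: yeast W303a lacking pdr1 and pdr3 grown in galactose medium; growth measured after three days at 30 °C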
Y pestis TopoI: Yersinia pestis topoisomerase I inhibitors, primary screen, biochemical, cleavage product accumulation, plate reader, single point | Y. pestis Topo-I cleavage product accumulation | activity, % at 10 µM | 360,000 tested, 0.064% active | AID 504884, 2011; in the data active = activity above about 50%, passing the limit was not always enough
* marks the source's active call; other numbers are inactive results.

Results for FC(F)(F)c1nc(SCc2ccc(Cl)cc2Cl)n[nH]1 ?
3CLpro inhibitor: 4; MazF activator: 5; BJeLR viability: -3; PfHsp40 rescue: 299*; Y pestis TopoI: 2

What do the screens show for `O=C(N/N=C(\c1ccccc1)c1cccnc1)c1cccc(F)c1`?
3CLpro inhibitor: -1; BioA inh: 7; MazF activator: -11; BJeLR viability: 67*; PfHsp40 rescue: 315*; Y pestis TopoI: 8

What do the screens show for `Cc1ccc(N2C(=O)NC(=O)/C(=C\c3cccn3C(C)(C)C)C2=O)cc1`?
3CLpro inhibitor: 10; MazF activator: -29; BJeLR viability: -8; PfHsp40 rescue: 1; Y pestis TopoI: -1

Results for O=C(CCN1C(=O)c2ccccc2C1=O)NC(=S)Nc1ccccc1 ?
3CLpro inhibitor: -1; MazF activator: -3; BJeLR viability: 15; PfHsp40 rescue: 0; Y pestis TopoI: 8

How did O=C(Nc1cc(Oc2ccc(Cl)cc2)cc([N+](=O)[O-])c1)c1ccco1 do in these assays?
3CLpro inhibitor: 1; MazF activator: 1; BJeLR viability: -5; PfHsp40 rescue: 352*; Y pestis TopoI: -18

Results for CN(C)CC(=O)Nc1ccc2c(c1)[C@@H]1C[C@H](CC(=O)N(C)C)O[C@@H](CO)[C@@H]1O2 ?
BioA inh: -1

Results for COc1ccc(S(=O)(=O)N(C)C[C@H]2Oc3c(NC(=O)Nc4ccc(C(F)(F)F)cc4)cccc3C(=O)N([C@@H](C)CO)C[C@H]2C)cc1 ?
BioA inh: -3

Results for CO[C@H]1CN(C)C(=O)c2ccc(NC(=O)Nc3c(C)noc3C)cc2OC[C@@H](C)NC[C@@H]1C ?
BioA inh: -1

Results for O=C(CN1CCOCC1)N1CCCCN2[C@@H](CO)[C@@H](c3ccc(C#Cc4ccccc4)cc3)[C@@H]2C1 ?
BioA inh: 0

Results for Cc1ccc(C#N)c(SCc2cc3c(cc2Cl)OCO3)n1 ?
3CLpro inhibitor: 0; BioA inh: -1; MazF activator: 59*; BJeLR viability: -4; PfHsp40 rescue: 1; Y pestis TopoI: 10

What do the screens show for `O=C(CCc1ccccc1)Nc1ccc(NC(=O)c2ccco2)nc1`?
3CLpro inhibitor: 3; BioA inh: 1; MazF activator: 618*; BJeLR viability: 10; PfHsp40 rescue: 0; Y pestis TopoI: 4

Results for COc1ccc(Nc2ncc(C#N)c(N)n2)c(OC)c1 ?
3CLpro inhibitor: 4; BioA inh: 7; MazF activator: 4; BJeLR viability: -6; PfHsp40 rescue: 66*; Y pestis TopoI: -3

What do the screens show for `CCc1cccc(NC(=O)c2cnn(-c3ccccc3)c2C)c1`?
3CLpro inhibitor: -3; BioA inh: 3; MazF activator: 16; BJeLR viability: 3; PfHsp40 rescue: 38*; Y pestis TopoI: 6

Results for Nc1nc(CSc2n[nH]c(-c3ccccc3)n2)nc(Nc2ccccc2)n1 ?
3CLpro inhibitor: -1; BioA inh: -1; MazF activator: 2; BJeLR viability: 0; PfHsp40 rescue: 68*; Y pestis TopoI: -1

How did Oc1ccccc1C1SC(c2ccccc2O)SC(c2ccccc2O)S1 (stereo not drawn) do in these assays?
BioA inh: -1; MazF activator: -23; PfHsp40 rescue: 32*; Y pestis TopoI: -24

How did C[C@H](O)C#Cc1cnc2c(c1)C(=O)N([C@H](C)CO)C[C@@H](C)[C@@H](CN(C)Cc1ccccn1)O2 do in these assays?
BioA inh: 0

What do the screens show for `COc1cc(/C=N/NC(=O)c2c(-c3c(Cl)cccc3Cl)noc2C)ccc1OCC(N)=O`?
3CLpro inhibitor: 5; BioA inh: 3; MazF activator: 7; BJeLR viability: 2; PfHsp40 rescue: -2; Y pestis TopoI: 10

How did Cc1ccc(S(=O)(=O)Nc2ccc3ccccc3c2)cc1 do in these assays?
BioA inh: 0; MazF activator: 2; PfHsp40 rescue: -1; Y pestis TopoI: -1

Results for N#C[C@@H]1[C@H](c2ccccc2)[C@H](CO)N1C(=O)Nc1cccc(F)c1 ?
BioA inh: 29

What do the screens show for `O=C(O)c1cccc(N/N=C/c2cc(Br)cc(Br)c2O)c1`?
3CLpro inhibitor: 1; BioA inh: 9; MazF activator: 11; BJeLR viability: -2; PfHsp40 rescue: -1; Y pestis TopoI: -14

Results for CS(=O)(=O)N(CC1CCC1)C[C@@H]1N[C@@H](CO)[C@@H]1c1ccccc1 ?
BioA inh: 1

What do the screens show for `CC(C)CC#Cc1cnc2c(c1)C(=O)N([C@@H](C)CO)C[C@@H](C)[C@H](CN(C)Cc1ccccc1F)O2`?
BioA inh: -5

How did C[C@H]1CCCCO[C@@H](CN(C)C(=O)c2ccncc2)[C@@H](C)CN([C@@H](C)CO)C(=O)c2cc(NC(=O)NC3CCCCC3)ccc2O1 do in these assays?
BioA inh: -1

How did COc1cccc(-c2cnc3c(c2)C(=O)N([C@H](C)CO)C[C@H](C)[C@H](CN(C)C)O3)c1 do in these assays?
BioA inh: 0

What do the screens show for `CC(C)(C)c1ccc(OCc2ccc(C(=O)Nc3cccnc3)o2)cc1`?
3CLpro inhibitor: -2; BioA inh: 3; MazF activator: -5; BJeLR viability: 5; PfHsp40 rescue: 37*; Y pestis TopoI: 40

What do the screens show for `Cc1ccccc1Oc1ccc(-c2nc(N)nc(N)n2)cc1`?
3CLpro inhibitor: -1; BioA inh: 0; MazF activator: -1; BJeLR viability: 5; PfHsp40 rescue: 119*; Y pestis TopoI: 0

What do the screens show for `COC(=O)C1=C(c2ccc(OC(F)(F)F)cc2)C[C@@H]2CC[C@H]1N2C(=O)N1CCCC1`?
BioA inh: 6; MazF activator: 3; PfHsp40 rescue: 2; Y pestis TopoI: 30

Results for Cc1cc(N=Nc2ccccc2C(=O)O)c(C)c(C)c1O ?
3CLpro inhibitor: 4; MazF activator: -3; BJeLR viability: 11; PfHsp40 rescue: 150*; Y pestis TopoI: 7

What do the screens show for `CN(C)C=Nc1c(Br)cc(Br)c2nonc12`?
3CLpro inhibitor: -5; BioA inh: -5; MazF activator: 228*; BJeLR viability: 0; PfHsp40 rescue: -1; Y pestis TopoI: -7

How did O=C(C[C@H]1C[C@@H]2c3cc(NC(=O)Nc4ccccc4)ccc3O[C@@H]2[C@H](CO)O1)NCc1ccccn1 do in these assays?
BioA inh: -3
